# According to PubChem BioAssay (NCI):
# About 83,000 compounds went through this panel and 20% of them were active in at least one assay; those are over-represented in the sample as a whole.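 Interpretation: 100, growth as untreated; towards 0, rising growth inhibition; 0, no net growth; 0 to -100, cell death. Compounds scoring below 10 were considered active.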 Unmarked numbers belong to inactive results. Calls of active or inactive are those of the source.
# Test system: MDA-MB-468 breast
# Assay: NCI-60 one-dose screen, 48 h (100 = growth as untreated, 0 = no growth, -100 = all killed)
# Settings: 10 µM unless noted
row,Structure (SMILES),growth
1,CN(C)CCOC(=O)Nc1nc2ccc(Sc3ccccc3)cc2[nH]1,2.02% (active)
2,Oc1ccc(-c2nc3ccccc3s2)cc1CN(Cc1ccccn1)Cc1ccccn1,13.6%
3,Cc1ccc(S(=O)(=O)OC[C@@]2(C)CC[C@]3(C)CC[C@]4(C)C(=CC[C@@H]5[C@@]6(C)CCCNC(C)(C)[C@@H]6CC[C@]54C)[C@@H]3C2)cc1,-85.5% (active)
4,COc1cc(/C=C/C(=O)c2ccccc2)ccc1Oc1nc(NCCO)nc(N2CCOCC2)n1,103%
